The source of these data is PubChem BioAssay.

Values without a mark were called inactive. For some of these results: Results with a measured potency or affinity are listed apart. Active and inactive are the calls of the source. Unless noted, no rule for the calls is given here.

Assay [1] in a line: antimalarial activity against Dd2 strain (AID 2302;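 active = growth inhibition above 50% at the single 2 µM test dose, taken to imply half-maximal potency below 2 µM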;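 also: 0% = DMSO untreated growth and 100% = chloroquine plus artemisinin killed control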). Conditions: P. falciparum Dd2 in RBCs, LDH growth readout, 72 h; at 2 µM; hits give high values.
Assay [2] is described as follows: human hepatoma cell viability loss – ATP luminescence, cytotoxicity control for P. falciparum antimalarial project, primary screen (AID 2303;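 active = inhibition above 50%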;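 also: 0% = DMSO wells and 100% = digitonin-killed cells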). Conditions: HepG2 viability, 24-48 h, at 10 µM, hits give high values.
For assay [3], the target named is L-lactate dehydrogenase (Plasmodium falciparum (isolate CDC / Honduras)) (UniProt Q27743). Nature of the assay: PfLDH activity inhibition – cell lysate, 3D7 strain, counter-screen for P. falciparum growth inhibition project (AID 2304).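 Also: 0% = vehicle and 100% = reference inhibitor.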 Conditions: P. falciparum 3D7 crude extract, LDH APAD/NBT absorbance; at 2 µM; hits give high values.
Assay [4] is described as follows: inhibition of 3D7 malaria parasite growth – strain 3D7 (AID 2306).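 Also: 0% = DMSO wells and 100% = chloroquine plus artemisinin control wells.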 Conditions: P. falciparum 3D7 erythrocytic growth, LDH absorbance, 72 h; at 2 µM; hits give high values.
For assay [5], the target named is Calcium-dependent protein kinase 1 (Plasmodium falciparum (isolate 3D7)) (UniProt P62344). The experiment in a line: PfCDPK1 kinase inhibitors, biochemical, TCAMS library (AID 1159585; cut-off not given, nearly all actives have IC50 up to about 0.98 µM;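 also: inhibitors leave more ATP so luminescence rises with inhibition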). Conditions: recombinant PfCDPK1, Kinase-Glo ATP depletion luminescence. Background: Kinase-Glo measures the ATP left after a reaction by luminescence.
For assay [6], the target named is Plasmodium falciparum protein kinase 6 (PK6, PF3D7_1337100) (UniProt Q8IDW1). Nature of the assay: PfPK6 kinase inhibitors, biochemical, TCAMS library (AID 1159586). Conditions: recombinant PfPK6, Kinase-Glo ATP depletion luminescence.
Assay [7] has as its target Protein kinase 7 (PK7), Plasmodium falciparum 3D7 (PF3D7_0213400) (UniProt Q7YTF7). The experiment in a line: inhibition of Plasmodium PK7 catalytic activity – biochemical, TCAMS antimalarial set, Kinase-Glo luminescence (AID 1159587). Conditions: recombinant PfPK7, Kinase-Glo ATP depletion luminescence.
For assay [8], the target named is Calcium-dependent protein kinase 4 (Plasmodium falciparum (isolate 3D7)) (UniProt Q8IBS5). The experiment in a line: PfCDPK4 kinase inhibitors, biochemical, TCAMS library (AID 1159588; cut-off not given, nearly all actives have IC50 up to about 0.91 µM). Conditions: recombinant PfCDPK4, Kinase-Glo ATP depletion luminescence.
Chain of Calcium-dependent protein kinase 4 (Plasmodium falciparum (isolate 3D7)) (Q8IBS5 whole entry, looked up): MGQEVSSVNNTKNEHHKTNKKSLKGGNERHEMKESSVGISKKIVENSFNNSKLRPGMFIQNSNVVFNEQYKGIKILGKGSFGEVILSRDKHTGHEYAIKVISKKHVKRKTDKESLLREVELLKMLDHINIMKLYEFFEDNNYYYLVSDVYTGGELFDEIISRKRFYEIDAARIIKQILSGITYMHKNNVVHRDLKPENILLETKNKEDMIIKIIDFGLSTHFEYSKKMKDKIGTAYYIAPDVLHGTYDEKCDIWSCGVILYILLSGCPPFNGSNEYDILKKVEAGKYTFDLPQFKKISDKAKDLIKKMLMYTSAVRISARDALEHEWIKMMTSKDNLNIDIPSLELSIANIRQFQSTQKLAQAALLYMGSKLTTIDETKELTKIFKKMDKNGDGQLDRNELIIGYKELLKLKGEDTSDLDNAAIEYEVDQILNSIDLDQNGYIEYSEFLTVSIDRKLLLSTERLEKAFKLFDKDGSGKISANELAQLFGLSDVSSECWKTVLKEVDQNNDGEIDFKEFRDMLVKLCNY

Chain of L-lactate dehydrogenase (Plasmodium falciparum (isolate CDC / Honduras)) (Q27743 whole entry, looked up): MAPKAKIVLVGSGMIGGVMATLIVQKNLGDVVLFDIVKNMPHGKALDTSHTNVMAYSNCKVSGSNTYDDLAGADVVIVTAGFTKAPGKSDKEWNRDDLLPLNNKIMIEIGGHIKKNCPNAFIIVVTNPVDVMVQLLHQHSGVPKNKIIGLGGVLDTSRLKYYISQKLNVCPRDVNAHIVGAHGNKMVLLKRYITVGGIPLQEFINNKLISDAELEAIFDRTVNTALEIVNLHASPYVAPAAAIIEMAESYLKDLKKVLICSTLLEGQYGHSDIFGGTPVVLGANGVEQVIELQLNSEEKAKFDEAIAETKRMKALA
Chain of Plasmodium falciparum protein kinase 6 (PK6, PF3D7_1337100) (Q8IDW1 1-305): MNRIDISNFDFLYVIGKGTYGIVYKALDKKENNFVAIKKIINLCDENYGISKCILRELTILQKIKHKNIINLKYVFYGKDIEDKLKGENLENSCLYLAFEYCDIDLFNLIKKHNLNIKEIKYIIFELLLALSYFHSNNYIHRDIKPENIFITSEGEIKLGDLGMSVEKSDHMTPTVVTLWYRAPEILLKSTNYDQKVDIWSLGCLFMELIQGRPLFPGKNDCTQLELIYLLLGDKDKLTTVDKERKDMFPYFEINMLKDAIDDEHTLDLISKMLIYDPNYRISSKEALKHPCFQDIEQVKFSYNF
Chain of Calcium-dependent protein kinase 1 (Plasmodium falciparum (isolate 3D7)) (P62344 whole entry, looked up): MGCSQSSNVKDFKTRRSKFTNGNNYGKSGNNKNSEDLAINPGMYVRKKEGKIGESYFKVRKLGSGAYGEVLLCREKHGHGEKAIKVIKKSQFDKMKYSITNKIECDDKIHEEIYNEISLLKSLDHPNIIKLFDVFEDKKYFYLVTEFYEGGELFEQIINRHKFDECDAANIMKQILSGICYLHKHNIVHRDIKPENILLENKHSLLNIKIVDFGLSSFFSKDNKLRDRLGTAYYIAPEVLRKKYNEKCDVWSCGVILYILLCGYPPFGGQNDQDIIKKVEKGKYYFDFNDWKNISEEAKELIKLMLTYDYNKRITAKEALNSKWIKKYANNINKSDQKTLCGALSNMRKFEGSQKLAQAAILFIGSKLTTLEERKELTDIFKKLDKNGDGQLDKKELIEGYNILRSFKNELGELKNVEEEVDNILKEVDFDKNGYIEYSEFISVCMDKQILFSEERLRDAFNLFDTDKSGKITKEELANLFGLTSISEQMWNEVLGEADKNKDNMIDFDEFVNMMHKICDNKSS
Chain of Protein kinase 7 (PK7), Plasmodium falciparum 3D7 (PF3D7_0213400) (Q7YTF7 1-343): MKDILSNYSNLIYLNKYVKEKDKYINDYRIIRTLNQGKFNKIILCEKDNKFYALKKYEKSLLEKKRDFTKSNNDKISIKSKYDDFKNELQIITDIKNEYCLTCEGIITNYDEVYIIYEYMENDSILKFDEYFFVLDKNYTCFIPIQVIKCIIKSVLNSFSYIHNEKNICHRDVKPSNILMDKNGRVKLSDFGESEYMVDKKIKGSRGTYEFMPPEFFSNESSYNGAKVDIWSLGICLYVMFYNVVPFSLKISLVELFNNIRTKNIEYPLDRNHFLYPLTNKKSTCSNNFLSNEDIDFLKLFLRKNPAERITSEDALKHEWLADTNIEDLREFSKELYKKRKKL

As for `Oc1ccc(Cl)cc1-c1cc(C(F)(F)F)nc(-c2ccccc2)n1`, the growth inhibition is 92% (active) in assay [1] and 99% (active) in assay [4]. Also, the inhibition in assay [2] was 20%; in assay [3], 3%. In addition, the result in assay [5], in assay [6], in assay [7] and in assay [8] was inactive.
As for `CCCCC(CCCC)CN1C(=O)C(c2ccccc2)(c2ccccc2)N=C1N`, the growth inhibition in assay [1] and in assay [4] was 96% (active) each time. The inhibition was 28% in assay [2] and -3% in assay [3]. The outcome in assay [5], in assay [6], in assay [7] and in assay [8] was inactive.
Regarding `CS(=O)(=O)Nc1cccc(-c2cnc3[nH]cc(-c4ccc(CCC(=O)O)cc4)c3c2)c1`, the figures for the growth inhibition in assay [1] and in assay [4] were 78% (active) and 98% (active), respectively. Besides, the inhibition is 7% in assay [2] and 2% in assay [3]. Moreover, the result in assay [5], in assay [6], in assay [7] and in assay [8] was inactive.
With `Cc1cnc(NCC2CCCCC2)nc1N[C@@H](CC(C)C)C(=O)Nc1ccccc1`, the growth inhibition in assay [1] was 55% (active); in assay [4], 96% (active). Besides, the results for the inhibition in assay [2] and in assay [3] were 12% and -2%, respectively. Besides, the result in assay [5], in assay [6], in assay [7] and in assay [8] was inactive.
Consider `COc1cc(NC(=O)c2sc(-c3ccc(Cl)cc3)cc2NC(=O)CN2CC[C@@H](O)C2)ccc1OCCN1CCCC1`, for which the growth inhibition is 79% (active) in assay [1] and 90% (active) in assay [4]. Also, the inhibition in assay [2] was 56% (active); in assay [3] it was 6%. The result in assay [5], in assay [6], in assay [7] and in assay [8] was inactive.
For the compound `COc1ccc(CNCc2ccc(F)cc2)cc1-c1ccc(S(=O)(=O)NCCN2CCCC2)c(C)c1`, the results for the growth inhibition in assay [1] and in assay [4] were 56% (active) and 98% (active), respectively. For the same compound, the inhibition was 55% (active) in assay [2] and -2% in assay [3]. The result in assay [5], in assay [6], in assay [7] and in assay [8] was inactive.
`O=S(=O)(NCCN1CCCC1)c1ccc(-c2ccc(CNCc3ccsc3)cc2)cc1`: the growth inhibition in assay [1] was 36%; in assay [4] it was 95% (active). The inhibition in assay [2] was 44%; in assay [3], -5%. For the same compound, the outcome in assay [5], in assay [6], in assay [7] and in assay [8] was inactive.
`O=C(NCC1CCC(CNCCc2ccccc2)CC1)Nc1ccc(Cl)c(Cl)c1` (stereo not given): the growth inhibition in assay [1] was -3%; in assay [4], 96% (active). Further, the inhibition in assay [2] is 24%; in assay [3] it was -1%. The outcome in assay [5], in assay [6], in assay [7] and in assay [8] was inactive.
Turning to `COc1ccc2nccc([C@@H](O)CN3CCC(NCc4nc5c(OCc6ccccc6)cccc5[nH]4)CC3)c2c1`, the figures for the growth inhibition in assay [1] and in assay [4] were 34% and 101% (active), respectively. Moreover, the inhibition in assay [2] was 6%; in assay [3], 3%. Moreover, the result in assay [5], in assay [6], in assay [7] and in assay [8] was inactive.
For `Cc1ccc(Nc2nc3cc(N(C)c4ccnc(Nc5cccc(CS(C)(=O)=O)c5)n4)ccc3o2)cc1`, the figures for the growth inhibition in assay [1] and in assay [4] were 16% and 90% (active), respectively. The inhibition in assay [2] was -19%; in assay [3], 3%. Further, the result in assay [5], in assay [6], in assay [7] and in assay [8] was inactive.
Turning to `CN(C(=O)c1nn(-c2ccccn2)c2nccc(-c3cccs3)c12)C1CCCCC1`, the growth inhibition in assay [1] was 1%; in assay [4], 87% (active). Further, the inhibition is 4% in assay [2] and -1% in assay [3]. Besides, the outcome in assay [5], in assay [6], in assay [7] and in assay [8] was inactive.
Regarding `CC1N=C(N)N=C(N)N1OCc1cccc2ccccc12` (stereo not given), the growth inhibition in assay [1] is 4%; in assay [4] it was 93% (active). The inhibition in assay [2] was 66% (active); in assay [3] it was -2%. Further, the result in assay [5], in assay [6], in assay [7] and in assay [8] was inactive.
As for `Cc1ccccc1N1CCN(c2ccc(C(=O)Nc3ccccc3)cn2)CC1`, the growth inhibition in assay [1] was 69% (active); in assay [4], 95% (active). Moreover, the inhibition in assay [2] was 44%; in assay [3], -5%. Moreover, the result in assay [5], in assay [6], in assay [7] and in assay [8] was inactive.
For the compound `Cn1cnc(CCNC(=O)c2ccc(-c3ccc(-c4nc5ccc(C(F)(F)F)cc5[nH]4)s3)cc2)c1`, the growth inhibition is 99% (active) in assay [1] and 102% (active) in assay [4]. The inhibition in assay [2] is 75% (active); in assay [3], -2%. In addition, the result in assay [5], in assay [6], in assay [7] and in assay [8] was inactive.
Take `O=C(Nc1cccc(-c2ccc(-c3nc4ccccc4[nH]3)cc2)c1)Nc1ccc2c(c1)OCO2`: the growth inhibition is 8% in assay [1] and 90% (active) in assay [4]. For the same compound, the inhibition in assay [2] was 20%; in assay [3], -1%. In addition, the result in assay [5], in assay [6], in assay [7] and in assay [8] was inactive.
Take `Cn1cncc1C(=O)Nc1cccc(-c2csc(-c3nc4ccccc4[nH]3)c2)c1`: the growth inhibition in assay [1] is 64% (active); in assay [4], 102% (active). The inhibition in assay [2] is 15%; in assay [3] it was -3%. Moreover, the outcome in assay [5], in assay [6], in assay [7] and in assay [8] was inactive.
With `CCCn1c(SCC(=O)Nc2cc(C(F)(F)F)ccc2Cl)n[nH]c1=O`, the values for the growth inhibition in assay [1] and in assay [4] were 94% (active) and 96% (active), respectively. The inhibition is -6% in assay [2] and -2% in assay [3]. For the same compound, the outcome in assay [5], in assay [6], in assay [7] and in assay [8] was inactive.
For `CCN(CC)CCN(Cc1ccc(-c2ccc(Cl)cc2)cc1)C(=O)Cn1cc(CN(C)C)c(=O)nc1SCc1ccc(F)cc1`, the growth inhibition in assay [1] and in assay [4] was 99% (active) throughout. Also, the inhibition is 49% in assay [2] and 1% in assay [3]. For the same compound, the result in assay [5], in assay [6], in assay [7] and in assay [8] was inactive.
Take `Cc1cccc2[nH]c(-c3cccc(-c4ccc(NC(=O)CC5NC(=O)c6ccccc65)cc4)c3)nc12` (stereo not given): the figures for the growth inhibition in assay [1] and in assay [4] were 67% (active) and 100% (active), respectively. Moreover, the results for the inhibition in assay [2] and in assay [3] were 30% and -7%, respectively. Moreover, the outcome in assay [5], in assay [6], in assay [7] and in assay [8] was inactive.
For the compound `CCCCN1Cc2c(n(CC(=O)Nc3ccccc3)c3cc(-c4ccccc4)nn3c2=O)C1=O`, the results for the growth inhibition in assay [1] and in assay [4] were 60% (active) and 92% (active), respectively. Besides, the figures for the inhibition in assay [2] and in assay [3] were 1% and -1%, respectively. Further, the result in assay [5], in assay [6], in assay [7] and in assay [8] was inactive.

The inhibition is the drop in the measured response relative to a control, in per cent.
